Hit rate of the full screen: of about 16,000 compounds, about 5,800 (36%) were called active. Another 23% or so got no clear call; they are omitted. The list shows a part of the results. Unmarked numbers belong to inactive results. Calls follow the shape of the dose curve; as a rule, active = well fitted curve in the direction sought with a large enough effect; inconclusive = small, poorly fitted or top-dose-only effect, or effect the other way; inactive = no such curve, though single readings can be large or run the other way.
% is scaled to controls: 0 for no effect and ±100 for the full control effect.

This assay deals with Cytochrome P450 2C19 (Homo sapiens) (UniProt P33261). Put plainly: Cytochrome panel assay with activity outcomes. The settings on record: recombinant CYP, pro-luciferin dealkylation, luminescence, p450-cyp2c19; series mostly up to 57.1 µM; activity, negative = inhibition: at the top concentration.
Sequence of Cytochrome P450 2C19 (Homo sapiens) (P33261 whole entry, looked up): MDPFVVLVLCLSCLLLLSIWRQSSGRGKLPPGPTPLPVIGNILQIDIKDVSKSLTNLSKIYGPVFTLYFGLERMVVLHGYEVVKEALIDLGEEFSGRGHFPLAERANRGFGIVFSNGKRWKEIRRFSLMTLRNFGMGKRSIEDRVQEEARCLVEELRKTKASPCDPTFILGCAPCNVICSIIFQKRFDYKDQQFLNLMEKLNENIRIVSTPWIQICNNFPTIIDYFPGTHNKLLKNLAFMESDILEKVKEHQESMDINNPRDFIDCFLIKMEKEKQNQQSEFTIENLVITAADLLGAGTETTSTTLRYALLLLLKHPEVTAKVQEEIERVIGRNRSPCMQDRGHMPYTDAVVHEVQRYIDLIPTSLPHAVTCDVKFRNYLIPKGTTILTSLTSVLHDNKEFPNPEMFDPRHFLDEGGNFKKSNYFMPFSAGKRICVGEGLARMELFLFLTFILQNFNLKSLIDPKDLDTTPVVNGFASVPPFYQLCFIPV
In the case of `C=CCOc1ccc(CNC(C)(C)CO)cc1OCC`, the “activity, negative = inhibition” value is 68%.
Consider `O=C(C1CCN(S(=O)(=O)c2cccc3nsnc23)CC1)N1CCc2ccccc21`, for which the AC50 was 14.1 µM (active).
Consider `C=CCOc1ccc(CNC(C)(C)CO)cc1OC`, for which the “activity, negative = inhibition” value is 23.4%.
Regarding `COCCNC(=O)c1onc(CSc2ccc(Cl)cc2)c1C(=O)O`, the AC50 is 3.55 µM (active).
In the case of `O=C(COC(=O)c1cccc(S(=O)(=O)N2CCN(c3ccccc3)CC2)c1)NCc1ccco1`, the AC50 was 0.708 µM (active).
In the case of `CC(C)(C)C(=O)N1CCC(O)(CS(=O)(=O)Cc2ccc(Cl)cc2)CC1`, the “activity, negative = inhibition” value was -29.6%.
Same read-out and setting: in the case of `CC(C)CC(=O)N1CCC(O)(CS(=O)(=O)Cc2ccc(Cl)cc2)CC1` it was -5.81%.
On to `CN(Cc1ccco1)c1ncnc2ccc(-c3ccccc3C(F)(F)F)cc12`, for which the AC50 was 3.16 µM (active).
Consider `COCCn1c(=O)c(C)nc2cnc(N3CCN(C)CC3)nc21`, for which the “activity, negative = inhibition” value was 5.94%.
In the case of `COc1ccc(CN2C(=O)c3ccccc3C(/C=N\OCc3ccc(F)cc3)C2=O)cc1` (stereo not drawn), the AC50 was 2.51 µM (active).
With `COc1ccc(CO/N=C/c2c(C)[nH]c(=O)[nH]c2=O)cc1`, the “activity, negative = inhibition” value is -20%.
On to `Cc1nc2cnc(N(C)C)nc2n(CCc2ccccc2)c1=O`, for which the AC50 was 0.631 µM (active).
As to `CN(C)CCOC(=O)[C@@H](c1ccccc1)C1(O)CCCC1`, the activity, negative = inhibition was -33.7% [at 25.6 µM].
Turning to `CCOC(=O)c1cccc2c1-c1ccccc1/C2=N/O`, the AC50 was 7.94 µM (active).
With `CCCn1cnc2c1c(=O)n(CCCCC(C)=O)c(=O)n2C`, the “activity, negative = inhibition” value is 44.8%.
`CCOC(=O)c1ccc(Nc2nc(C(=O)OCC)nc3ccccc23)cc1`: the AC50 is 1.41 µM (active).
As for `Cc1ccc(NC(=O)C2(NC(=O)c3cccc(N4C(=O)CSC4c4ccccc4)c3)CCCCC2)cc1` (stereo not drawn), the AC50 is 28.2 µM (active).
As to `CC(=O)c1c(C(C)=O)c(C)n(NC(=O)c2ccncc2)c1C`, the AC50 was 0.2 µM (active).
As to `CCC(=O)N[C@@H]1Cc2ccccc2[C@@H](c2ccccc2)C1`, the concentration at half-maximal activity (AC50) was 7.94 µM (active).
On to `COCCn1c(=O)c(-c2ccccc2)nc2cnc(OC)nc21`, for which the “activity, negative = inhibition” value is -40%.
With `COc1ccc(-n2c(C)n[nH]c2=O)cc1OC`, the “activity, negative = inhibition” value is -2.09%.
Turning to `O=S(=O)(c1ccccc1)N1CCC[C@@]2(CCN(Cc3nccs3)C2)C1`, the AC50 was 7.94 µM (active).
Consider `CN(Cc1cc(Cl)cc(Cl)c1O)Cc1c(O)ccc2ccccc12`, for which the AC50 was 1.26 µM (active).
Same read-out and setting: the result for `CCCCN1CSC(=S)N(Cc2ccccc2)C1` reads 1.26 µM (active).
Consider `O=C(c1cc(C(F)(F)F)cc(C(F)(F)F)c1)N1CCC[C@@]2(CCN(Cc3ccccc3)C2)C1`, for which the AC50 entry was “inactive”.
Regarding `COc1ccc(CN2CN(c3ccc(Cl)cc3)C(=O)N(n3cnnc3)C2)cc1`, the “activity, negative = inhibition” value is -16.1%.
As to `NC(N)=NC(N)=Nc1ccccc1`, the AC50 is 25.1 µM (active).
On to `NC(=O)C(=O)O`, for which the “activity, negative = inhibition” value is 9.7%.
As for `CN(C)S(=O)(=O)Oc1ccsc1C(=O)Nc1ccc(Cl)cc1`, the AC50 is 0.891 µM (active).
On to `N#CCCn1c(=O)c(-c2ccc(F)cc2)nc2cnc(N3CCOCC3)nc21`, for which the “activity, negative = inhibition” value is -26%.
As for `O=C(O)C[C@H]1OCC=C2C[N@@+]3([O-])CC[C@]45c6ccccc6N[C@@H]4[C@@H]1[C@H]2C[C@H]53`, the activity, negative = inhibition was 13.9% [at 11.4 µM].
`O=c1c2ccccc2nc(SCc2ccccc2Cl)n1Cc1ccccc1`: the AC50 was 2.82 µM (active).
Consider `COC(=O)N1CCC2(CCCN(Cc3ccccc3OC)C2)CC1`, for which the “activity, negative = inhibition” value is -22.1%.
As for `CCNc1ncc2nc(C)c(=O)n(C)c2n1`, the “activity, negative = inhibition” value was -43.7%.
For the compound `CCCc1nn2c(=O)c(C(c3ccc(C)cc3)c3c(O)nc4sc(CCC)nn4c3=O)c(O)nc2s1`, the “activity, negative = inhibition” value was -17.5%.
For the compound `COc1cccc(Cn2c(=O)c(-c3cccs3)nc3cnc(N4CCNCC4)nc32)c1`, the concentration at half-maximal activity (AC50) is 31.6 µM (active).
As for `Cc1ccc2nc(SCc3nc4c(cnn4-c4ccccc4)c(=O)[nH]3)[nH]c2c1`, the AC50 was 4.47 µM (active).
Regarding `COC(=O)[C@@]1(Cc2ccccc2)[C@H]2c3cc(C(=O)N4CCCC4)n(C)c3C[C@H]2CN1C(=O)c1ccccc1`, the AC50 was 3.98 µM (active).
In the case of `CCSc1nc2c(c(=O)[nH]1)C(c1ccncc1)C(C(=O)OC(C)C)=C(C)N2` (stereo not drawn), the AC50 is 0.708 µM (active).
For `CCC(=O)Nc1ccccc1C(=O)OCC(=O)c1cccc2ccccc12`, the AC50 is 4.47 µM (active).
As for `O=c1c(-c2ccc(F)c(F)c2)nc2cncnc2n1Cc1ccccc1Cl`, the AC50 is 6.31 µM (active).
Turning to `O=C(/C=C\c1ccc2c(c1)OCO2)c1ccc(F)cc1`, the AC50 is 1 µM (active).
Regarding `CN1CCN(c2ncnc3ccc(-c4cccc(C#N)c4)cc23)CC1`, the “activity, negative = inhibition” value was -31.3%.
For `O=C(O)CSc1nc2ccccc2[nH]1`, the activity, negative = inhibition is 5.01% [at 11.4 µM].
On to `C=C1C(=O)C=C2CN(C(=O)c3ccccc3)[C@@](Cc3ccc(F)cc3)(C(=O)OC)[C@@H]12`, for which the AC50 was 5.01 µM (active).
For the compound `CCNc1ncc2nc(-c3cccc(C#N)c3)c(=O)n(CCC#N)c2n1`, the “activity, negative = inhibition” value is -14.5%.
Consider `COc1ccc([C@@H](Nc2ncccn2)c2cc3c(cc2O)OCO3)cc1`, for which the AC50 is 0.316 µM (active).
On the same count and under the same terms, the result for `COc1cc(C(=O)NCc2cccc3ccccc23)cc(Cl)c1OC` reads 3.16 µM (active); that for `Nc1nonc1-n1nncc1-c1ccccc1`, 6.31 µM (active).
On to `O=C(N/N=C1/C[C@@H](O)[C@@H](O)[C@@H]2[C@@H]3C(=O)N(Cc4ccccc4)C(=O)[C@H]3CC[C@@H]12)OCc1ccccc1`, for which the activity, negative = inhibition was 9.42% [at 11.4 µM].
Regarding `CCOc1cc2[nH]c(=O)n(CCCC(=O)NCc3ccc(OC)cc3)c(=O)c2cc1OCC`, the “activity, negative = inhibition” value was -24.6%.
`CCCCCCOC(=O)C(C#N)c1nc2ccccc2nc1N1CCN(CC)CC1` (stereo not drawn): the AC50 is 8.91 µM (active).
`CC1CCN(C(=O)CSc2nc3cccnc3n2C)CC1`: the AC50 was 8.91 µM (active).
In the case of `N#Cc1cccc(NC(=O)N2CCCC3(CCN(C(=O)c4cccc(F)c4)CC3)C2)c1`, the “activity, negative = inhibition” value was -37.4%.
Take `NC(=O)CNC(=O)[C@@H]1CC2(CC(c3cccc([N+](=O)[O-])c3)=NO2)CN1C(=O)c1ccccc1` (stereo partly drawn): the “activity, negative = inhibition” value was -22.4%.
For `COc1cc(OC)c(C#N)c(S(=O)(=O)Cc2ccccc2)c1`, the AC50 was 1.26 µM (active).
Regarding `CC[C@H](NC(=O)c1c(C)c(-c2ccccc2)nc2ccccc12)c1ccccc1`, the “activity, negative = inhibition” value is -15%.
Regarding `Cc1ccc(C2C(C(=O)c3ccco3)=C(O)C(=O)N2c2nnc(C)s2)cc1` (stereo not drawn), the “activity, negative = inhibition” value is -20%.
In the case of `CO[C@H]1COC(=O)C/C=C\[C@H](C)[C@@H](OC)COC(=O)[C@H](C)COC(=O)C/C=C\[C@@H]1C`, the activity, negative = inhibition is 9.22% [at 11.4 µM].
On to `CC(=O)Nc1ccc(S(=O)(=O)NCC2CCC(C(=O)NCCC(C)C)CC2)cc1` (stereo not drawn), for which the AC50 was 31.6 µM (active).
Consider `O=C(Nc1ccc(Nc2ccc3c(c2)C(=O)c2ccccc2C3=O)c2c1C(=O)c1ccccc1C2=O)c1ccccc1`, for which the activity, negative = inhibition is -23.9% [at 11.4 µM].
With `CC(=O)N1CCN(c2ccccc2NC(=O)COc2ccc(Br)cc2)CC1`, the AC50 was 14.1 µM (active).
As to `CCCN(CCC)C[C@@H]1CCCCN1CCNC(=O)N1c2ccccc2C(=O)Nc2cccnc21`, the AC50 was 7.94 µM (active).
`COC(=O)C/C=C\[C@@H](C)[C@@H](/C=N\O[C@@H]1O[C@H](COC(C)=O)[C@H](OC(C)=O)[C@H](OC(C)=O)[C@H]1OC(C)=O)OC`: the “activity, negative = inhibition” value is -12.5% [at 11.4 µM].
The same measure, in the same setting: the result for `Cc1ccc(SCc2nnc(NC(=O)c3ccccc3)s2)cc1` reads -23.4%.
Turning to `COc1ccc(Cc2nnc(NC(=O)c3ccco3)s2)cc1`, the AC50 is 14.1 µM (active).
Regarding `Cc1cc(OC(=O)c2ccc(Cl)cc2)cc(=O)n1C`, the “activity, negative = inhibition” value is -7.64%.
As for `CCC(NC(=O)C1(C)CC1(Br)Br)c1ccc(C)cc1` (stereo not drawn), the AC50 was 2.51 µM (active).
`O=C(NCc1ccccc1)C12CN(Cc3ccccc3)CC1C(c1cccc([N+](=O)[O-])c1)=NO2` (stereo not drawn): the AC50 was 2.51 µM (active).
With `CC(C)C(O)(C#CCN1CCCC1)c1ccccc1` (stereo not drawn), the AC50 was 10 µM (active).
For the compound `COC(=O)[C@H](N)Cc1ccc(Cl)cc1`, the “activity, negative = inhibition” value is 27.5%.
Regarding `Cc1nc([N+](=O)[O-])c(N2CCN(C)CC2)n1Cc1ccccc1`, the “activity, negative = inhibition” value was -21%.
On the same count and under the same terms, the result for `O=C1C2=CC[C@@H]3C(=O)N(c4ccc(F)cc4F)C(=O)[C@H]3[C@H]2[C@H](O)[C@H]2O[C@H]12` reads -24% [at 11.4 µM].
In the case of `NC(=O)c1cc[n+](CC2=C(C(=O)[O-])N3C(=O)[C@@H](NC(=O)Cc4cccs4)[C@@H]3SC2)cc1`, the activity, negative = inhibition is -11.8% [at 25.6 µM].
`COc1ccccc1N1CCN(CCCCN2C(=O)CCC2=O)CC1`: the AC50 is 10 µM (active).
Regarding `COc1cccc(CNCc2ccc(SC)cc2)c1OC`, the AC50 is 0.251 µM (active).
In the case of `N#CCCn1c(=O)c(-c2ccc(F)cc2)nc2cnc(OCc3ccccc3)nc21`, the “activity, negative = inhibition” value was 15.8%.
On the same count and under the same terms, the result for `CC(=O)OC[C@@H]1O[C@@H](O/N=C2/C[C@@H](O)[C@@H](O)[C@@H]3[C@@H]4C(=O)N(C5CCCCC5)C(=O)[C@H]4CC[C@H]23)[C@H](OC(C)=O)[C@H](OC(C)=O)[C@@H]1OC(C)=O` reads 9.71% [at 11.4 µM].
With `COc1cc(/C=N/O)cc(Br)c1OCc1cccc(Cl)c1`, the AC50 was 2 µM (active).
`Cc1sc2nc(SCc3nc(-c4cccs4)no3)n(-c3ccccc3)c(=O)c2c1C`: the “activity, negative = inhibition” value was -7.06%.
As to `COc1ccc2[nH]cc(CCNc3cc(-c4cccc(C#N)c4)ncn3)c2c1`, the AC50 is 7.94 µM (active).
With `COC(=O)[C@@H]1O[C@@H](c2c(OC)c(OC)c(C)c(OC)c2OC)[C@H](C)[C@@H](O)[C@@H]1C`, the activity, negative = inhibition was -37.9% [at 11.4 µM].
In the case of `CO[C@@H](NC(N)=O)C(=O)O`, the activity, negative = inhibition was 20.6% [at 11.4 µM].
As for `CCOc1ccc(C(=O)O)cc1OC`, the “activity, negative = inhibition” value is -14.7%.
With `COc1ccc(Nc2ncc(C(=O)N3CCN(c4ccc(F)cc4)CC3)c3ccccc23)cc1`, the AC50 is 2.24 µM (active).
Regarding `Cc1ccc2nc(NC(=O)COC(=O)c3ccc(Br)o3)sc2c1`, the AC50 is 8.91 µM (active).
For the compound `O=C(CSc1nnc(CNc2ccc(F)cc2)o1)OC1CCCCC1`, the half-maximal activity concentration (AC50) was 11.2 µM (active).
With `COc1ccc(-n2cccc2C=O)cc1OC`, the “activity, negative = inhibition” value was -13.9%.
For the compound `O=S(=O)(c1ccccc1)c1cnc(-c2cccnc2)nc1-c1ccc(Cl)cc1Cl`, the AC50 is 5.01 µM (active).
Consider `COc1ccc(C(=O)N2CC3(CC(c4cccc([N+](=O)[O-])c4)=NO3)C[C@H]2C(=O)NCC(N)=O)cc1` (stereo partly drawn), for which the “activity, negative = inhibition” value was -24.6%.
With `CC(C)(CC(=O)Nc1ccccc1)C(=O)O`, the activity, negative = inhibition was 43% [at 11.4 µM].
With `CC(C)CN1CC[C@@]2(CCCN(C(=O)c3csnn3)C2)C1`, the “activity, negative = inhibition” value was 9.51%.
As for `COc1ccc(NC(=O)N2CC3(CCN(C(=O)c4cnccn4)CC3)C2)cc1`, the “activity, negative = inhibition” value was 0.386%.

One may read the AC50 as the midpoint of the concentration-response curve, whichever way the signal moves.

The values are drawn from PubChem BioAssay AID1851 (National Center for Advancing Translational Sciences (NCATS), 2009).
